Screens from PubChem BioAssay.
12-LOX inh: blocks human arachidonate 12S-lipoxygenase; P18054; 580,000 tested, 1.1% active; purified 12hLO, xylenol orange hydroperoxide absorbance; Potency, µM (top dose mostly 108 µM), for the others: at the top dose activity change, negative = inhibition, usual class: inhibitors; also: % is scaled to controls: 0 for no effect and ±100 for the full control effect
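Purified human 12hLO at 150 nM in 25 mM Hepes, 0.01% Triton X-100, pH 7.0, preincubated 15 min at room temperature with compound. Reaction started with 40 uM arachidonic acid, 30 min at room temperature. Hydroperoxide measured by Fe-xylenol orange, 573/405 nm absorbance ratio.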
Sfp inh: blocks B. subtilis Sfp PPTase activity | AID 1490 | 310,000 tested, 3.5% active | Potency, µM, for the others: largest response in the series, negative = inhibition, most hits filed as inhibitors | Q9F4F7 | Biochemical Sfp PPTase activity, qHTS;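 also: the enzyme is Sfp with the accession as filed and its product quenches rhodamine fluorescence; 0% = enzyme reaction without inhibitor and -100% = no enzyme wells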
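With Hepes-Na pH 7.6 buffer containing 10 mM MgCl2, Sfp (15 nM) modified BHQ-2-YbbR (12.5 uM) using rhodamine-CoA (5 uM). Two reads 30 minutes apart at 525/598 nm yielded each well's rate.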
G9a inh: inhibitors of human histone lysine methyltransferase G9a; AID 504332; 350,000 tested, 8.8% active; Potency, µM (doses to about 102 µM), for the others: at the top dose activity, negative = inhibition, actives largely listed as inhibitors; Q96KQ7; G9a H3K9 monomethylation, AlphaScreen, 2 h; also: % is scaled to controls: 0 for no effect and ±100 for the full control effect; nearly all actives have a fitted effect of over 75% in size
Target sequence (Q96KQ7 913-1193 limits assumed): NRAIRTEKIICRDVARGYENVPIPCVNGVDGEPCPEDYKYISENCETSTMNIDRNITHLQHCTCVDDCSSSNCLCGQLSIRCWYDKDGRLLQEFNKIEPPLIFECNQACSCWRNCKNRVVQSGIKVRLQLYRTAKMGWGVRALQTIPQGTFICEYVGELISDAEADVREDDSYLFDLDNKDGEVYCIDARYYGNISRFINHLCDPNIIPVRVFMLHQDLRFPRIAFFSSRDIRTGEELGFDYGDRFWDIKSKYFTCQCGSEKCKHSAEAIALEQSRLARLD
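AlphaScreen detection with an anti-monomethyl H3K9 antibody quantified product after a 2 h room-temperature reaction containing 500 nM biotinylated H3K9 peptide, 20 µM SAM and 20 nM enzyme, which had been preincubated 15 min with compound.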
BAZ2B inh: BAZ2B (human) inhibition; Q9UIF8; Potency, µM (series often up to 114 µM), without a hit: at the highest dose activity change, negative = inhibition, usual class: inhibitors; 360,000 tested, 4.4% active; AlphaScreen BAZ2B-H3K14Ac peptide displacement; also: % is scaled to controls: 0 for no effect and ±100 for the full control effect; nearly all actives have a fitted effect of over 60% in size
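AlphaScreen luminescence quantifies BAZ2B engagement of H3K14Ac peptide; the protein and biotinylated peptide are both at 50 nM final, buffer PBS pH 7.4 with 0.01% Tween-20, all steps at room temperature.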
JMJD2A Tudor: JMJD2A Tudor domain (human) inhibition | O75164 | AlphaScreen JMJD2A-Tudor / H3K4me3 peptide binding | Potency, µM (titrated, usually from 114 µM), for the others: at the top dose activity change, negative = inhibition, hits mostly inhibitors | 390,000 tested, 4.4% active; also: % is scaled to controls: 0 for no effect and ±100 for the full control effect; nearly all actives have a fitted effect of over 50% in size
HP1b binding inh: inhibitors of HP1-beta chromodomain binding to methylated histone tails | P83916 | AlphaScreen HP1-beta / biotin-H3K9me3 peptide binding | Potency, µM (highest dose often 114 µM), inactives show at the highest dose activity change, negative = inhibition, most hits filed as inhibitors | 390,000 tested, 0.56% active; also: nearly all actives have a fitted effect of over 70% in size
Target sequence (P83916 whole entry, looked up): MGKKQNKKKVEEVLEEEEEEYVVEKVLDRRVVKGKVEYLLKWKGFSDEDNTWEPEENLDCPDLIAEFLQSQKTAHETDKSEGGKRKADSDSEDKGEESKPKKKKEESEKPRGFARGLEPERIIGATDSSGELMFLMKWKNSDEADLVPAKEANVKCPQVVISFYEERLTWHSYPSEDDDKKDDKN
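AlphaScreen: HP1-beta (50 nM) preformed 30 min with biotin-H3(1-18)K9me3 peptide (50 nM) in PBS pH 7.4, 0.01% Tween-20. Compound added for 30 min at RT, then streptavidin donor/nickel chelate acceptor beads (10 ug/mL) for 30 min.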
An asterisk follows results filed as active; i = inactive; ? = inconclusive; . = no result given; [ ] = another dose, or the depositor's remark. Shown are actives, neighbours in structure and some others; about 8.7% of the full set was active somewhere. Calls follow the shape of the dose curve; as a rule, active = well fitted curve in the direction sought with a large enough effect; inconclusive = small, poorly fitted or top-dose-only effect, or another doubt; inactive = no such curve, though single readings can be large; an effect the other way counts as inactive or inconclusive. Potency is read from the fitted curve at half-maximal effect.

SMILES	12-LOX inh	Sfp inh	G9a inh	BAZ2B inh	JMJD2A Tudor	HP1b binding inh
O=C(Nc1ccc(F)cc1)C(=O)c1c[nH]c2ccccc12	-3.3%	.	.	.	.	.
O=C1/C(=C/c2ccco2)N=C(N2CCCCC2)N1c1ccccc1	-25.4%	?	?	79.4µM*	-25.2%	0.4%
Cc1ccc(-c2cnc(SCC(=O)Nc3ccccc3C)o2)cc1C	-17.9%	.	.	.	.	.
Cc1cc(C(=O)N(C)C2CCS(=O)(=O)C2)c2ccccc2n1 (configuration not stated)	13.1%	.	.	.	.	.
c1ccc(COc2ccc(OCCCN3CCCC3)cc2)cc1	-22.4%	-14.1%	6.31µM*	50.1µM*	20µM*	-9.3%
CCOC(=O)N1CCN(CC(=O)c2c[nH]c3ccc(F)cc23)CC1	.	0.4%	50.1µM*	4.0%	.	.
CCOc1ccc2c(O)csc2c1	?	50.1µM*	?	-11.1%	?	-11.1%
Cc1cc(=O)[nH]c(SCC(=O)Nc2nnc(SCc3ccccc3)s2)n1	-15.8%	1.9%	-6.1%	-38.9%	-11.3%[11.4 µM]	-5.7%
C[C@@]1(C(=O)O)NCCc2cc(O)c(O)cc21	i	56.2µM*	.	.	.	.
CC1CN(CCCCN)CC(C)O1 (configuration not stated)	-6.7%	.	.	.	.	.
COCCSc1ccccc1C(=O)Nc1ccc2c(c1)OCCO2	?	-8.7%	3.55µM*	2.2%	2.3%	58.8%
CC(c1cc2ccccc2o1)N(C)Cc1nc(-c2ccc(F)cc2)no1 (configuration not stated)	-0.7%	.	.	.	.	.
Cc1nc2nc(C)c(NS(=O)(=O)c3ccc(CC(C)C)cc3)c(=O)n2[nH]1	-7.8%	20.6%	39.8µM*	12.1%	0.7%	-4.3%
CC(C)CNC(=O)c1ccc(NC(=O)C2CCCCC2)cc1	-1.1%	.	.	.	.	.
C/C(CCN1CCCCc2nc(C)c(C)cc21)=N\OC[C@@H](O)[C@H]1O[C@@H]2OC(C)(C)O[C@@H]2[C@H]1O	.	12.9%	50.1µM*	-17.7%	.	.
O=C(CNS(=O)(=O)c1ccc2ccccc2c1)OCc1nnc(-c2ccccc2)o1	-3.7%	-2.2%	22.4µM*	-2.4%	-9.9%	21.0%
O=C(COc1ccc(F)cc1)NCC(=O)N1CCN(c2ccccn2)CC1	28.0%	.	.	.	.	.
COc1ccc(NC(=O)c2ccc(-c3ccccc3C(F)(F)F)o2)cc1	-19.9%	-8.9%	70.8µM*	7.8%	-12.9%	35.2%
Cc1cc(NC(=O)CSc2nnnn2-c2ccc(C)c(C)c2)no1	-6.7%	4.8%	.	9.9%	5.6%	46.6%
Cn1c(N/N=C/c2c[nH]c3ccccc23)nc2ccccc21	44.7µM*	-24.8%	?	31.6µM*	50.1µM*	-37.0%
COc1ccc(Nc2c(-c3ccc(C)o3)nc3ccccn23)cc1	.	.	.	.	?	-17.9%
Cc1ccc(NC(=O)c2cccc(N3C(=O)C4C5C=CC(C5)C4C3=O)c2)cc1C (configuration not stated)	1.0%	-7.7%	-10.8%[0.501 µM]	-26.3%	10.3%	32.9%
CC(C)(C)C(=O)N1CCCC(c2nn(-c3cccc(Cl)c3)c(=O)[nH]2)C1 (configuration not stated)	20.8%	.	.	.	.	.
O=C(Nc1ccccc1)N1CCc2scc[n+]2-c2ccccc21	12.8%	?	-16.5%[59 µM]	-8.2%	-19.9%	-4.8%
COc1ccc(C2=[N+](C)CCn3cccc32)c(OC)c1	?	18.3%	7.08µM*	-34.3%	17.8µM*	?
Cc1ccc2nc(-c3ccccc3)cc(C(=O)N3CCN(C(=O)c4ccco4)CC3)c2c1	-6.1%	.	.	.	.	.
Nc1c(C(=O)NCc2ccco2)sc2nc3c(cc12)C(=O)CCC3	-22.3%	-17.9%	?	?	56.2µM*	-2.5%
